Source: PubChem
The list is not random: actives were taken first. Their share in the collection is about 7.8%.
Lassa entry inh – qHTS for Inhibitors of binding or entry into cells for Lassa Virus; Lassa virus pseudotype entry inhibition, cell reporter; Potency, µM (series often up to 37.9 µM), most hits filed as inhibitors; actives 1.2% (n = 300,000); calls by dose curve; tested in HEK293 cells; also: nearly all actives have a fitted effect of over 50% in size
HCMV inh – qHTS Assay for inhibitors of the human cytomegalovirus (HCMV). HFF cells, HCMV-luciferase reporter, 72 h; hits give low values. activity change, negative = inhibition, % at 57.5 µM. actives 4.5% (n = 410,000); in the data active = activity change below about -60%; inconclusive = no clear call, values can overlap the other calls; inactive = above about -39%
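Two compound doses tested in HFFs infected with HCMV-luciferase, MOI 1 PFU/cell, 72 h at 37C. Lysate luminescence read with OneGlo; data normalized against buffer-only and 10uM Salinomycin inhibitor controls.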
Vaccinia mCherry – qHTS for Stage-Specific Inhibitors of Vaccinia Orthopoxvirus: mCherry Reporter Primary qHTS; AID 720579, 2013; Vaccinia virus mCherry reporter infection, fluorescence; Potency, µM (top dose mostly 36.5 µM), most hits filed as inhibitors; actives 0.63% (n = 310,000); calls by dose curve; tested in A549 cells; also: nearly all actives have a fitted effect of over 35% in size
Vaccinia Venus – qHTS for Stage-Specific Inhibitors of Vaccinia Orthopoxvirus: Venus Reporter Primary qHTS; Vaccinia virus Venus reporter expression, fluorescence; Potency, µM (series often up to 36.5 µM), most hits filed as inhibitors; actives 0.46% (n = 330,000); AID 720580, 2013; calls by dose curve; tested in A549 cells; also: nearly all actives have a fitted effect of over 30% in size
HCV inh – qHTS Assay for Inhibitors of Hepatitis C Virus (HCV) | actives 3.4% (n = 340,000) | Huh7.5.1 HCVcc-Cre infection, luciferase reporter, 44 h | Potency, µM (doses to about 41.8 µM), actives largely listed as inhibitors; active = well fitted inhibition curve with a large enough effect; inconclusive = small, poorly fitted or top-dose-only effect, or another doubt; inactive = no such curve, though single readings can be large or run the other way
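Seed cells (1,000/well) for 4 h; treat with compound and infect with HCVcc-Cre, moi about 0.5. Incubate 44 h, then detect luciferase activity.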
Marburg entry inh – qHTS for inhibitors of binding or entry into cells for Marburg Virus; Marburg virus pseudotyped entry inhibition, cell reporter; Potency, µM (doses to about 37.8 µM), usual class: inhibitors; actives 1.8% (n = 300,000); AID 540276, 2011; calls by dose curve; tested in HEK293 cells
A number is an active result; i = inactive; ? = inconclusive; nt = no result shown; ! = a repeat was not active; [ ] = remark or other dose.

SMILES	Lassa entry inh	HCMV inh	Vaccinia mCherry	Vaccinia Venus	HCV inh	Marburg entry inh
CC(C)CC(N(C)C)C1(c2ccc(Cl)cc2)CCC1 (stereo not given)	nt	?	i	i	3.5µM!	nt
Cc1ccc(C(=O)NC2CCCCCCC2)c(Cl)c1	nt	-79	nt	nt	i	nt
CCOc1ccc2oc(C(=O)OCC(=O)N3C(C)CCCC3C)c(C)c2c1 (stereo not given)	nt	i	nt	nt	13µM	nt
CCn1c(=O)n(-c2ccc(C)c(F)c2)c(=O)c2sc3ccccc3c21	i	i	i	i	nt	i
CCn1c2ccccc2c2cc(/C=N/NC(=O)c3cc(O)cc(O)c3)ccc21	?	i	i	i	?	?
CCCCN(C)CCCNC(=O)c1cc(-c2ccc(Br)s2)nc2ccccc12	?	-68	i[7.34 µM]	i[7.34 µM]	nt	i
CCCNC(=O)c1ccc(COc2ccc(C(C)(C)C)cc2)o1	?	i	i	i	13µM	?
COc1ccc(-c2cn3cccnc3n2)cc1NC(=O)Cc1ccccc1	i	?	i	i	nt	nt
COc1ccc(-c2cc(-c3ccccc3)n3ncnc3n2)cc1	i	i	i	i	?	?
CCOC(=O)c1c(C)[nH]c(C(=O)Nc2ccc(C)c(Cl)c2)c1C	i	nt	nt	nt	i	i
CCCC(O)(CCC)C(=O)NN(C(=O)OC)c1ccccc1	i	i	i	i	i	i
COc1ccccc1C(CNC(=O)c1cccc(S(=O)(=O)Nc2ccc(C)cc2)c1)N(C)C (stereo not given)	i	-76	i	i	nt	?
Oc1c(C(c2ccccc2)N2CCN(Cc3ccccc3)CC2)sc2nc(-c3ccco3)nn12 (stereo not given)	i	i	i	i	nt	nt
O=C(CCC(=O)NC1CCCCC1)NCc1ccc(F)cc1	nt	i	nt	nt	i	nt
COc1cc2c(cc1NC(=O)CCCN1C(=O)CCC1=O)oc1ccccc12	i	i	i	i	11µM	i
Cc1ccc(NC(=O)C23CCC(C)(C(=O)[C@H]2Br)C3(C)C)cc1 (stereo not given in full)	nt	-62.0	nt	nt	i	nt
COCOc1ccc(Br)cc1C(=O)C=Cc1ccc2c(c1)OCO2	nt	nt	nt	nt	nt	i
O=C(Nc1ccccc1N1CCN(C(=O)c2ccc(Cl)cc2)CC1)c1cccc([N+](=O)[O-])c1	i	-87.9	i	i	?	?
O=C1/C(=C/c2cccs2)SC(=S)N1CCC(=O)N1CCCCC1CCO (stereo not given)	i	-96	?	i	i	?
O=C(NNC(=O)c1cccnc1SCc1cccc([N+](=O)[O-])c1)c1cccnc1	i	i	i	i	i	i
Fc1cccc(NCc2ccccc2-c2nnc(-c3ccccc3Cl)o2)c1	i	i	i	i	nt	?
COc1cccc(N2CCN(C(=O)Cn3ncc4c3-c3ccccc3OC4)CC2)c1	nt	i	i	i	nt	?
CCOC(=O)c1ccc(N2C(=O)c3n[nH]c(-c4ccco4)c3C2c2ccc(O)c(OC)c2)cc1 (stereo not given)	i	i	i	i	nt	?
O=C(Nc1cccc(S(=O)(=O)N2CCOCC2)c1)c1cccc(S(=O)(=O)N2CCCC2)c1	i	i	i	i	?	i
COc1ccc(S[C@]2(c3nc(-c4cccnc4)no3)CC(=O)N[C@@H]2c2ccc(OC)cc2)cc1	nt	i	nt	nt	nt	nt
SMILES	Lassa entry inh	HCMV inh	Vaccinia mCherry	Vaccinia Venus	HCV inh	Marburg entry inh
COc1ccc2nc(C)cc(Nc3ccc(C(=O)O)cc3)c2c1	nt	nt	nt	nt	i	nt
COc1cc(CNC(=O)c2cnc(SC)nc2-c2ccccc2)cc(OC)c1OC	i	i	i	i	nt	nt
CN(C)c1ccc(NC(=O)c2cnsn2)cc1	7.1µM	i	i	i	i	?
Cc1cccc(N2CCN(CCCNC(=O)Cn3ncc4c([nH]c5ccccc54)c3=O)CC2C)c1 (stereo not given)	i	i	i	i	nt	nt
Cc1cccc(NCc2ccc(O)c3ncccc23)c1C	?	-96	i	i	?	?
Cc1ccccc1-c1nn2c(=O)cc(CN3CCN(C(=O)c4ccccc4Br)CC3)nc2s1	?	i	i	i	nt	nt
COC(=O)c1ccccc1NC(=O)c1ccc(-c2nc(COc3ccccc3)c(C)o2)cc1	i	i	i	i	nt	nt
CC12CCC(C(=O)Nc3ccccc3)(C(Br)C1=O)C2(C)C (stereo not given)	i	?	i	i	i	?
COc1ccccc1NC(=S)NNC(=O)c1cc(C)nn1C	i	-102.5	i	i	i	?
O=C(NCc1ccc(Cl)cc1)C(=O)c1cn(CC(=O)N2CCOCC2)c2ccccc12	nt	-87	nt	nt	i	nt
CCOc1ccc(C(=O)Nc2ccc3c(c2)OCCO3)cc1OC	i	i	nt	nt	?	?
COc1ccc(CCNc2cc(C)nc3c(-c4ccccc4)c(C)nn23)cc1OC	i	i	i	i	11.2µM	i
CN1CCN(S(=O)(=O)c2cnc(Cl)c(Br)c2)CC1	i	i	13µM	?	?	?
CSc1ccc(/C=N\NC(=O)CNc2ccc(C)cc2)cc1	1.3µM	i	i	i	i	i
COc1ccc(/C=C/C(=O)c2ccc3c(c2)OCO3)cc1OC	i	?	i	i	i	?
Cc1ccc(N=Nc2cc(C)ccc2O)c(C)c1	nt	i	nt	nt	i	nt
O=C(c1ccc(Cn2c(=O)[nH]c3ccccc3c2=O)cc1)N1CCN(c2ccc(Cl)cc2)CC1	i	?	nt	nt	11µM	?
Cc1ccc(S(=O)(=O)N(CCc2ccccc2)CC(=O)Nc2ccc(Br)cc2)cc1	i	i	i	i	nt	nt
Cc1ccc(C2=CC(c3ccc(Cl)cc3)n3nc(-c4ccc(C)cc4)nc3N2)cc1 (stereo not given)	?	i	i	i	nt	?
COc1ccccc1NC(=O)c1ccc(CN(c2cc(Cl)ccc2C)S(=O)(=O)c2ccccc2)cc1	i	i	nt	i	i	?
Cc1ccc(CSC(Nc2ccc(F)cc2)=C(C#N)C#N)cc1	13µM	-100	i	?	8.9µM	?
COCCNC(=O)C(C)(C)n1cc(-c2ccc(OC)c(OC)c2)cn1	nt	i	nt	nt	nt	nt
CC(C)NC(=O)COC(=O)c1ccccc1OCC(=O)Nc1ccc(Br)cc1	nt	nt	i	i	nt	nt
CCN1C(=O)S/C(=C/c2ccc(Sc3nc4ccccc4[nH]3)o2)C1=O	?	-65	i	i	?	?
OCCCNCc1cc2cc3c(cc2nc1N1CCN(c2cccc(Cl)c2)CC1)OCO3	nt	nt	i	i	nt	nt
